This passage reports inhibition results from PubChem BioAssay AID1376 (SRMLSC, 2008).

By inhibition is commonly meant the change of the read-out against control, counted positive when it falls.

Screen size: about 220,000 compounds; about 530 (0.24%) were called active. The sample as a whole holds a higher share of actives than the screen did. Measured potencies and affinities stand elsewhere. A number with no mark means an inactive call. No stated cut-off is given here; in the data, active means inhibition above about 13%; inconclusive means no clear call, values can overlap the other calls; inactive means below that.

Sequence of Bifunctional protein GlmU (Mycobacterium tuberculosis (strain ATCC 25618 / H37Rv)) (P9WMN3 whole entry, looked up): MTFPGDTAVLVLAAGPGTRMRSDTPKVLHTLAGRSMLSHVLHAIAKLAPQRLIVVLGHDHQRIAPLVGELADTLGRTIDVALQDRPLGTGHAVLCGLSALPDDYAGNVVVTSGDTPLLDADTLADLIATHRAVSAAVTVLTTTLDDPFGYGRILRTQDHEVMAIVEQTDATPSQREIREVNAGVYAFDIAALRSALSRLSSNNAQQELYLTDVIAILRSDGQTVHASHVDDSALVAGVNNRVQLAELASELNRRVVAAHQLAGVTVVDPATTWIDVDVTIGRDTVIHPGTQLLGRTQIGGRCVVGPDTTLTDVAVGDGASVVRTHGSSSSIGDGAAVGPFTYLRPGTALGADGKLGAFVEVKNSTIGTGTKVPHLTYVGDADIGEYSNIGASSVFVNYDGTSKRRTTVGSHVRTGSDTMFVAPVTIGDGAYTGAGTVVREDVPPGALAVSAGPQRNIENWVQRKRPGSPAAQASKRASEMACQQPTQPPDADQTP

The experiment has as its target Bifunctional protein GlmU (Mycobacterium tuberculosis (strain ATCC 25618 / H37Rv)) (UniProt P9WMN3). The experiment in a line: inhibition of mycobacterial GlmU enzyme – biochemical, glucosamine-1-phosphate acetyltransferase (AID 1376).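 Further: 0% = complete reaction with vehicle and 100% = reaction without substrate.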 Conditions: M. tuberculosis GlmU acetyltransferase enzyme assay; active compounds read high;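 tested at 30 µM in the primary screen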.
For `N=C1S/C(=C\c2ccco2)C(=O)N1c1ccc2c(c1)OCO2`, the inhibition was 5.07%.
Consider `COc1cc(OC)cc(C(=O)O/N=C(\N)c2ccccn2)c1`, for which the inhibition was -3.71%.
The result for `COc1ccc(Cl)cc1S(=O)(=O)NC1CC(C)(C)NC(C)(C)C1` reads 4.3%; that for `c1cc2nncn2nc1N1CCCC1`, -1.89%; that for `Cc1cnc(C)c(N2CCC(C(=O)NCc3ccco3)CC2)n1`, -3.63%.
With `O=C1C2C3C=CC(C3)C2C(=O)N1CCCCN1C(=O)C2C3C=CC(C3)C2C1=O` (configuration not stated) the figure was 4.77%.
Consider `CNC(=O)COC(=O)CCC(=O)c1cccs1`, for which the inhibition was 4.98%.
The result for `Cc1oc(/N=C/c2c(O)ccc3ccccc23)c(C#N)c1C` reads -4.74%; that for `C/C(=N\OCc1ccc(C#N)cc1)c1ccccc1`, 2.31%; that for `Cc1cccc(-c2nc3c(c(SCC(N)=O)n2)CCCC3)c1`, 14.5% (active).
As for `COc1nc(OC)nc(Oc2ccc(Cl)cc2[N+](=O)[O-])n1`, the inhibition was -2.5%.
With `CCn1cc(/C=C2/SC(=S)NC2=O)c(C)n1` the figure was 13.2% (active); with `N#Cc1c2c(c(NCCN3CCOCC3)n3c1nc1ccccc13)CCCC2`, 6.82%; with `Cc1nn(Cc2ccc(Cl)cc2)c(=O)n1N(C)c1ncc(C(F)(F)F)cc1Cl`, -1.59%.
With `Cc1ccc(/C=N/Nc2ccc(C(=O)O)cc2)o1` the figure was 0.55%.
The result for `C(=N\Nc1ncnc2ccccc12)/c1ccccc1` reads 4.18%.
Take `Cc1cc(C)n(-c2ccc(C(=O)OCC(=O)Nc3ccc(S(=O)(=O)N4CCOCC4)cc3)cc2)n1`: the inhibition is 12.8% (active).
For the molecule `Cc1sc2nc(CN3CCC(C)CC3)nc(Cl)c2c1C`, the inhibition was -6.88%.
As to `O=C(O)C(Cc1ccccc1)N1C(=O)/C(=C/c2ccccc2)SC1=S` (configuration not stated), the inhibition was 7.96%.
`Cc1cc([N+](=O)[O-])nn1CCCC(=O)Nc1c(C)n(C)n(-c2ccccc2)c1=O`: the inhibition is -7.37%.
The result for `CC(C)N1CCc2c(sc(NC(=O)c3nc4ccccc4s3)c2C(N)=O)C1` reads 13.7% (active).
With `NNC(=O)c1cncn1-c1ccc(F)cc1` the figure was -2.24%.
Take `CCOC(=O)CC1C(=O)NCCN1C(=O)Nc1ccccc1` (configuration not stated): the inhibition is -2.01%.
With `O=C(Nc1ccncc1)C1CCCN(S(=O)(=O)c2cccc3cccnc23)C1` (configuration not stated) the figure was -3.59%; with `COc1ccc(NCN2C(=O)CCC2=O)cc1`, 13.4% (active); with `O=C(CSc1nc2ccccc2n1CCc1ccccc1)NC1CC1`, 0.08%.
The result for `Cn1nccc1NC(=O)c1nccnc1C(=O)O` reads -4.84%; that for `O=C(O)c1nc2ccccc2nc1C(=O)O`, -0.04%; that for `CC(=O)Nc1ccc(NS(=O)(=O)c2ccc(Cl)c(C(=O)O)c2)cc1`, -0.86%.
In the case of `CC(CO)Nc1nc(SCc2ccccc2)nc2sc3c(c12)CCC3` (configuration not stated), the inhibition was -17.2%.
The result for `CC1CN(/C(=N\S(=O)(=O)c2ccccc2)c2ccccc2)CC(C)O1` (configuration not stated) reads -2.86%; that for `CC(C)CC12CN3CCN(CC(C3)/C1=N/O)C2`, 0.59%.
With `COC(=O)c1c(C)oc2cc(Br)c(OCC(=O)C(C)(C)C)cc12` the figure was -1.38%.
For the molecule `Cc1cc(C)n(CCc2nc(-c3ccc(C(C)(C)C)cc3)cs2)n1`, the inhibition was -7.47%.
Consider `Cc1noc(NS(=O)(=O)c2ccc(N/C=C\C(=O)c3ccc(F)cc3)cc2)c1C`, for which the inhibition was 4.6%.
Regarding `O=C(O)c1cc2nccc(-c3ccco3)n2n1`, the inhibition is 3.14%.
Regarding `O=c1c2ccccc2nc(N2CCCC2)n1-c1ccccc1`, the inhibition is 13.9% (active).
The result for `CCCCN(CC(=O)NCc1ccc(F)cc1)C(=O)c1ccco1` reads -1.73%; that for `O=C(O)C1C2C=CC(C3CC23)C1C(=O)O` (configuration not stated), 1.12%.
With `CC(C)(C)OC(=O)N/N=C/c1c[nH]c2ccccc12`, the inhibition was 2.23%.
On to `Cc1nn(-c2ccccc2)c(Cl)c1/C=N/Nc1ccc(Cl)c(C(=O)O)c1`, for which the inhibition was -0.65%.
The result for `CC1(C)Cc2cccc(OCC(=O)N3CCN(S(=O)(=O)c4ccc(F)cc4)CC3)c2O1` reads -1.15%; that for `COc1ccc2cc3cc(C(=O)NCCCN4CCc5ccccc5C4)sc3nc2c1`, -12.5%.
With `COc1ccc(S(=O)(=O)NCC2CCCN(C(=O)CNC(C)=O)C2)cc1` (configuration not stated) the figure was -0.35%; with `COc1cccc(OC)c1C(=O)N1CCN(Cc2ccccc2C(F)(F)F)CC1`, 3.68%; with `COc1ccc(Cl)cc1NC(=O)NC(C)c1ccncc1` (configuration not stated), 13% (active).
With `COc1ccc(/C=C(\C)c2nc(C)c(-c3ccccc3)c(=O)[nH]2)cc1` the figure was 4.53%; with `COc1ccc(C(CNC(=O)c2ccc(S(=O)(=O)N(C)C)cc2)N2CCCCC2)cc1` (configuration not stated), 0.14%.
Turning to `CC(=O)Nc1ccc2nc3ccccc3nc2c1`, the inhibition is 3.15%.
For the molecule `Cc1nonc1C(=O)N/N=C/c1cccc(O)c1`, the inhibition was -5.8%.
With `Cc1ccc(NC(=O)CN2C(=O)N/C(=C/c3cc(C)n(-c4ccc(C(=O)O)cc4)c3C)C2=O)cc1`, the inhibition is 8.1%.
In the case of `CCOC(=O)C1Nc2ccc(C)cc2C2C=CCC12` (configuration not stated), the inhibition is -1.77%.
With `NC(=O)[C@H]1CC2(CC(c3cccc(NC(=O)CC(c4ccccc4)c4ccccc4)c3)=NO2)CN1C(=O)CC(c1ccccc1)c1ccccc1` (some centres not stated) the figure was 2.76%; with `O=C(O)c1ccc(N=Cc2c(O)n(Cc3ccc(F)cc3)c(=O)[nH]c2=O)cc1`, -1%.
The result for `Oc1c(Cl)cc(Cl)cc1Sc1cc(Cl)cc(Cl)c1O` reads 13.1% (active); that for `O=C(CSc1nc2ccccc2s1)CSc1nc2ccccc2s1`, -0.56%.
With `Cc1ccc(NC(=O)CC2COc3ccccc3O2)cc1` (configuration not stated) the figure was -0.6%.
On to `Cc1cc(C(=O)Nc2ccc(C)c(S(=O)(=O)N3CCOCC3)c2)c(C)o1`, for which the inhibition was -1.51%.
The result for `COc1ccccc1NC=C1C(=O)OC2(CCCCC2)OC1=O` reads 13.1% (active); that for `CCOC(=O)N1CCN(CC(=O)N2c3ccccc3CCc3ccccc32)CC1`, -2.37%; that for `Cc1cccc(-n2ncc3c(N(CCO)CCO)ncnc32)c1`, 2.36%.
On to `Cc1ccc(NC(=O)/C(C#N)=C/c2ccc(Sc3nc(C)cc(C)n3)o2)cc1`, for which the inhibition is 19.7% (active).
Turning to `CC1=C/C(=N\OS(=O)(=O)c2ccccc2)C(C)=CC1=O`, the inhibition was 10.7%.
Regarding `CCCNC(=O)Cn1sc2nc(C)cc(C)c2c1=O`, the inhibition was 9.09%.
With `Cc1cnc(C)c(N2CCC(C(=O)NC(C)c3cccs3)CC2)n1` (configuration not stated) the figure was 13.1% (active); with `O=C1NC(=O)N(Cc2ccc(F)cc2)C(=O)/C1=C\c1ccc([N+](=O)[O-])s1`, 6.15%.
For `CC(=O)[C@@H]1[C@@H](C)N(Cc2ccccc2)C(=O)N[C@H]1c1cccc(C(F)(F)F)c1`, the inhibition is 3.76%.
With `COC1=C(OC)C(=O)C(CCCCCCCCCCO)=C(C)C1=O` the figure was -5.02%; with `Cc1nc(NC(=O)C2CC2)sc1C`, -0.38%.
For `Cc1noc(C)c1COC(=O)C(c1ccccc1)c1ccccc1`, the inhibition is -2.73%.
Consider `CC1(C)CC(=O)c2c(oc3cc(O)c(O)cc23)C1`, for which the inhibition is -1.56%.
The result for `COc1cccc2c1NC(C(=O)O)C1CC=CC21` (configuration not stated) reads 60.8% (active); that for `CNc1ccc(Br)cc(C(=O)/C=C/c2ccc(Cl)cc2Cl)c1=O`, 10.2%; that for `COc1cccc(C2C=C(c3ccc(Br)s3)Nc3ncnn32)c1OC` (configuration not stated), 0.77%.
As to `O=C1NN(c2ccc(Cl)cc2)C(=O)/C1=C\c1ccc(-c2cccc(C(=O)O)c2)o1`, the inhibition is 30.9% (active).
With `CCN(CC)CCC/C(=N\O)C(O)(c1ccccc1)c1ccccc1` the figure was -1.2%; with `O=C(Nc1ccc(F)cc1)c1ccc2nsnc2c1`, -5.81%.
For the molecule `O=C(/C=C/c1ccc(O)c(O)c1)OCCc1ccccc1`, the inhibition was -2.12%.
Take `Cc1cccc(C2C3=C(Nc4[nH]n(-c5ccccc5)c(=O)c42)c2ccccc2C3=O)c1` (configuration not stated): the inhibition was 14.6% (active).
The result for `O=C(CN1N=C(c2ccccc2)CCC1=O)NCCN1CCc2ccccc2C1` reads -1.06%.
The result for `CCn1c(C)nc2cc(C(=O)N/N=C/c3cccc(OC)c3O)ccc21` reads 1.22%; that for `COc1ccc(CNC(=O)COC(=O)c2c[nH]c(=O)[nH]c2=O)cc1OC`, -0.09%.
Turning to `COc1ccc(Sc2ccc(/C=C3\C(=O)NN(c4ccccc4)C3=O)o2)cc1`, the inhibition was 7.34%.
The result for `CCn1c2ccccc2c2cc(/C=N/n3cnnc3)ccc21` reads 6.56%; that for `CCOC(=O)C1(C)C=C(Nc2ccc(NC(C)=O)cc2)C(=O)N1c1ccc(NC(C)=O)cc1` (configuration not stated), 14.8% (active); that for `Cc1cc2nccc(-c3ccccn3)n2n1`, -6.43%.
`CCN(CC)S(=O)(=O)c1ccc2nc(CCl)[nH]c2c1`: the inhibition was -0.14%.
For `CC(C)CNC(CC(=O)Nc1cccc([N+](=O)[O-])c1)C(=O)O` (configuration not stated), the inhibition is 0.89%.
With `Cc1cc(/C=N/NC(=O)c2cccc([N+](=O)[O-])c2)c(C)n1-c1ccccc1` the figure was -3.02%; with `CCCCOc1ccc(C(=O)N2CCC(C)CC2)cc1`, -0.91%.
With `COc1ccc(C2C(C(C)=O)=C(O)C(=O)N2c2cccnc2)cc1OC` (configuration not stated) the figure was 1.89%.
The result for `Cn1c(=O)n(C)c2cc(NC(=O)c3ccccc3[N+](=O)[O-])c(Br)cc21` reads -4.22%; that for `CCN(CC)C(=O)CSc1nc2ccccc2c(=O)n1CC1CCCCC1`, 13.3% (active); that for `CC(=O)c1ccc(S(=O)(=O)N2CCNCC2)cc1`, 1.28%.
Regarding `c1ccc(-n2nnc(-c3cccnc3)n2)cc1`, the inhibition was 1.76%.
The result for `Cc1ccc(C(=O)/C=C/Nc2ccc(S(=O)(=O)Nc3onc(C)c3C)cc2)cc1` reads 14.2% (active); that for `CC1=CC(C)(C)N(C)C(=O)N1c1ccc(Cl)cc1`, -0.04%.
